The whole screen tested about 220,000 compounds, of which about 1,600 (0.73%) were called active.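 Rule for the calls: active = inhibition above about 70% (limit read from the data); inactive = the rest.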 This excerpt belongs to a sample that is enriched for actives.
biological target: 14-3-3 protein zeta/delta (Bos taurus) (UniProt P63103); assay: disruptors of 14-3-3 zeta phospho-Bad complex – biochemical, TR-FRET, bovine 14-3-3 zeta, primary screen (AID 781); conditions: TR-FRET 14-3-3zeta/Dy647-pBad peptide displacement, 1 h; at 21.7 µM; active compounds read high;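 note: 0% = full 14-3-3 plus peptide FRET controls and 100% = background without 14-3-3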
Sequence (P63103 whole entry, looked up): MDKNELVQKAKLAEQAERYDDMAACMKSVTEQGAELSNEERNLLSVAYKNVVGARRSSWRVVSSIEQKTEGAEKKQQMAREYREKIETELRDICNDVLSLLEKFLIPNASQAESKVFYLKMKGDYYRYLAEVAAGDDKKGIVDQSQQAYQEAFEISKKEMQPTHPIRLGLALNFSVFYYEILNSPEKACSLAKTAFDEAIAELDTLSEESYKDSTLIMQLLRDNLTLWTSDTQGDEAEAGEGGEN

Row | Structure (SMILES) | inhibition
1 | CC(C)CNC(=O)COC(=O)/C=C/c1ccccc1[N+](=O)[O-] | -3.85% (inactive)
2 | COCCCNC(=S)NCCNc1nc2cc(C)c(C)cc2cc1C#N | -7.08% (inactive)
3 | O=[N+]([O-])c1ccc(N=Cc2c(O)ccc3ccccc23)cc1 | 2.73% (inactive)
4 | CN(C)CCNC(=O)Cc1ccc([N+](=O)[O-])cc1 | -6.79% (inactive)
5 | COc1ccccc1CNCc1cccs1 | 0.7% (inactive)
6 | CCC1CO/C(=C(\C(=C(Cl)Cl)N2CCOCC2)[N+](=O)[O-])N1 (stereo not given) | 93.7% (active)
7 | Cc1cccc(C(=O)Nc2ccc(C(=O)/C=C/c3cccs3)cc2)c1 | 14.9% (inactive)
8 | Cc1oc2nc(SCC(=O)Nc3ccc(S(N)(=O)=O)cc3)nc(NC(=O)c3ccccc3)c2c1C | -6.33% (inactive)
9 | S=c1[nH]nc(-c2ccco2)n1/N=C/c1ccccc1 | -2.42% (inactive)
10 | O=C(CN1CCCCC1)Nc1ccccc1Cl | -5.94% (inactive)
11 | Cn1cc(/C=C/C(=O)N2CCCC(C(=O)c3ccc(C(F)(F)F)cc3)C2)cn1 (stereo not given) | -7.47% (inactive)
12 | COC(=O)Cc1nc2ccccc2[nH]1 | 78.5% (active)
13 | CC(=O)Nc1ccc(/C=N/Nc2ccc(C(=O)c3c(C)cc4ccccn34)cc2[N+](=O)[O-])cc1 | 84.9% (active)
14 | COc1cc(CN2CC(C)CC(C)C2)cc([N+](=O)[O-])c1O (stereo not given) | -15.1% (inactive)
15 | O=[N+]([O-])c1cc(Cl)cc(/C=N/NC(=S)Nc2cc(S(=O)(=O)N3CCOCC3)ccc2Cl)c1O | 50.2% (inactive)
16 | CCOC(=O)C1CCN(C(=O)/C=C/c2cc(OC)c(OC)c(OC)c2)CC1 | -11.5% (inactive)
17 | COc1ccc(C(=O)O/N=C(\N)Cc2ccc(Cl)cc2Cl)cc1OC | -16.2% (inactive)
18 | Cn1c(COc2ccc(Cl)cc2)nc2ccccc2c1=O | 89.6% (active)
19 | CCCN(CCC)S(=O)(=O)c1ccc(C(=O)N2CC3CCC(CC3)C2)cc1 | -3.48% (inactive)
20 | CN1CCN(C(CNS(=O)(=O)c2cccs2)c2cccnc2)CC1 (stereo not given) | -2.11% (inactive)
21 | Cn1c(N)c(C(=O)COC(=O)c2ccccc2NCc2ccco2)c(=O)n(C)c1=O | 0.84% (inactive)
22 | COc1ccc(/C=C(\NC(=O)c2ccc(OCC(C)C)cc2)C(=O)OCc2ccco2)cc1 | 2.32% (inactive)

Row | Structure (SMILES) | inhibition
23 | O=c1c(-c2ccccc2)coc2cc(O)ccc12 | 4.45% (inactive)
24 | O=C(c1ccco1)N1CCN(CCOc2ccccc2)CC1 | -0.94% (inactive)
25 | COC(=O)CNC(=O)c1ccc2c(c1)S(=O)(=O)c1ccccc1C2=O | 2.96% (inactive)
26 | Cc1nn(CC2CC2)c(=O)n1N(C)c1ncc(C(F)(F)F)cc1Cl | -11.7% (inactive)
27 | Cc1cccc(C(=O)Nc2ccc3c(c2)C(=O)N(CC(C)C)C3=O)c1 | -3.81% (inactive)
28 | CC(=O)c1ccc(NC(=O)c2ccc3c(Cl)c4c(nc3c2)CCCC4)cc1 | 73.9% (active)
29 | COc1ccc(NC(=S)N2CCc3cc(OC)c(OC)cc3C2)cc1 | -0.16% (inactive)
30 | CC(C)Cn1c(N)c(C(=O)NCc2cccs2)c2nc3ccccc3nc21 | 6.16% (inactive)
31 | CCCCOc1ccc(CON(C(C)=O)C(C)=O)cc1Cl | 3% (inactive)
32 | CN(CC(=O)N1CCN(c2ccccc2)CC1)S(=O)(=O)c1cccs1 | -17.7% (inactive)
33 | O=[N+]([O-])c1cccc(/C([O-])=C(/C(=S)Nc2ccccc2F)[n+]2ccccc2)c1 | -7.84% (inactive)
34 | N/C(=N\OC(=O)Cc1ccc([N+](=O)[O-])cc1)c1ccccn1 | -17.6% (inactive)
35 | O=C1CC(=O)Nc2cc(S(=O)(=O)N3CCN(c4cccc(C(F)(F)F)c4)CC3)ccc2N1 | 9.3% (inactive)
36 | CC(Sc1nc2c([nH]c3ccccc32)c(=O)n1C)c1ccccc1 (stereo not given) | 98.1% (active)
37 | CC(=O)Nc1ccc(S(=O)(=O)NC2(C(F)(F)F)C(=O)NC(C)=C2C#N)cc1 (stereo not given) | -3.08% (inactive)
38 | CC(C)OCCCNc1ncnc2c1[nH]c1ccc(F)cc12 | -11% (inactive)
39 | CCCCCCNS(=O)(=O)c1ccccc1Br | -7.16% (inactive)
40 | Cn1c(-c2ccco2)nc2cc3ccccc3cc21 | 75.6% (active)
41 | O=Cc1ccc(OCc2cn3ccccc3n2)cc1 | -3.57% (inactive)
42 | Cc1ccc(-c2nc(SCC(=O)Nc3ccccc3OC(F)F)c3c(C)c(C(=O)O)sc3n2)cc1 | 80.4% (active)
43 | COc1cccc(OC)c1OCCN1CCN(C(=O)c2ccco2)CC1 | 24.8% (inactive)
44 | Cc1cc(NC(=O)c2cnn3cccnc23)n(-c2ccccc2)n1 | 7.08% (inactive)

Row | Structure (SMILES) | inhibition
45 | N/C(=N\OC(=O)COc1ccc([N+](=O)[O-])cc1)c1ccc(Br)cc1 | 2.68% (inactive)
46 | O=C(Nc1ccccc1)N1CCN(C(=O)Nc2ccccc2)CC1 | -1.69% (inactive)
47 | C=CCn1c(N)c(C(=O)OCC(C)C)c2nc3ccccc3nc21 | 79.3% [fluorescence artefact?] (active)
48 | Cc1c(C)c(C)c2[nH]c(=S)[nH]c2c1C | -0.36% (inactive)
49 | O=C(CSc1ccsc1[N+](=O)[O-])N1CCCCC1 | -7.81% (inactive)
50 | O=C(COc1ccc(/C=N/NC(=O)c2ccc(O)cc2)cc1)Nc1ccc([N+](=O)[O-])cc1 | 74.2% [fluorescence artefact?] (active)
51 | Cc1[nH]nc(SCC(=O)NCC(C)C)c1[N+](=O)[O-] | 94% (active)
52 | NC1=NC(=O)S/C1=C\c1ccc(O)cc1 | -5.85% (inactive)
53 | c1ccc(-c2ccccc2OCCN2CCCCC2)cc1 | 40.5% (inactive)
54 | Cc1ccc(OCC(=O)NC(C)c2ccccc2)c([N+](=O)[O-])n1 (stereo not given) | 7.44% (inactive)
55 | CCOc1ccc(N=C2NC(=O)S/C2=C\c2ccc(O)cc2)cc1 | 70.4% [fluorescence artefact?] (active)
56 | CN(CC(O)COc1ccc(S(=O)(=O)N2CCOCC2)cc1Cl)C1CCCCC1 (stereo not given) | -11.1% (inactive)
57 | Cc1nc(SCC(=O)Nc2cc(C)on2)c2c3c(sc2n1)CCCC3 | -9.48% (inactive)
58 | O=S1(=O)C=C(SCCN2CCCC2)c2ccccc21 | 71.3% (active)
59 | O=C1COc2ccc(C(=O)COC(=O)C3CC(O)CN3S(=O)(=O)c3ccc(Cl)cc3)cc2N1 (stereo not given) | 0.1% (inactive)
60 | O=C(NCC(c1cccs1)N1CCOCC1)c1cc(-c2ccccn2)nc2ccccc12 (stereo not given) | 1.32% (inactive)
61 | CN(C)C(=O)c1coc2nc3ccccc3nc12 | 1.09% (inactive)
62 | OCCN(Cc1ccccc1)Cc1ccc(Cl)cc1 | 42.7% (inactive)
63 | Cc1ccc2[nH]c3c(=O)n(Cc4ccccn4)cnc3c2c1 | -4.28% (inactive)
64 | O=C(Nc1ccc([N+](=O)[O-])cc1)C1(c2ccccc2)CCOCC1 | -1.28% (inactive)
65 | Cc1ccc(C)c(SCc2nc3sc(C(=O)O)c(C)c3c(=O)[nH]2)c1 | 0.11% (inactive)

From PubChem BioAssay AID781 (Emory University Molecular Libraries Screening Center, 2007)
